In ChEMBL document CHEMBL1961873, “Compounds: GSK PKIS; Assays: Nanosyn kinase panel” (2012):

What was measured:
[1] = target: Serine/threonine-protein kinase 26 (Homo sapiens) (UniProt Q9P289); details: at 1 µM;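 note: mean inhibition of MST4 kinase activity, reported from the GSK PKIS inhibitor-set screening panel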
[2] = target: Serine/threonine-protein kinase PAK 1 (Homo sapiens) (UniProt Q13153); details: at 0.1 µM
[3] = target: Serine/threonine-protein kinase PAK 1 (Homo sapiens) (UniProt Q13153); details: at 1 µM
[4] = target: Serine/threonine-protein kinase PAK 2 (Homo sapiens) (UniProt Q13177); details: at 0.1 µM
[5] = target: Serine/threonine-protein kinase PAK 2 (Homo sapiens) (UniProt Q13177); details: at 1 µM
[6] = target: Serine/threonine-protein kinase PAK 3 (Homo sapiens) (UniProt O75914); details: at 0.1 µM
[7] = target: Serine/threonine-protein kinase PAK 3 (Homo sapiens) (UniProt O75914); details: at 1 µM
[8] = target: Serine/threonine-protein kinase PAK 5 (Homo sapiens) (UniProt Q9P286); details: at 0.1 µM
[9] = target: Serine/threonine-protein kinase PAK 5 (Homo sapiens) (UniProt Q9P286); details: at 1 µM
[10] = target: Serine/threonine-protein kinase PAK 6 (Homo sapiens) (UniProt Q9NQU5); details: at 0.1 µM;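 note: mean PAK6 inhibition reported from the GSK PKIS screen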
Sequence of Serine/threonine-protein kinase PAK 6 (Homo sapiens) (Q9NQU5 whole entry, looked up): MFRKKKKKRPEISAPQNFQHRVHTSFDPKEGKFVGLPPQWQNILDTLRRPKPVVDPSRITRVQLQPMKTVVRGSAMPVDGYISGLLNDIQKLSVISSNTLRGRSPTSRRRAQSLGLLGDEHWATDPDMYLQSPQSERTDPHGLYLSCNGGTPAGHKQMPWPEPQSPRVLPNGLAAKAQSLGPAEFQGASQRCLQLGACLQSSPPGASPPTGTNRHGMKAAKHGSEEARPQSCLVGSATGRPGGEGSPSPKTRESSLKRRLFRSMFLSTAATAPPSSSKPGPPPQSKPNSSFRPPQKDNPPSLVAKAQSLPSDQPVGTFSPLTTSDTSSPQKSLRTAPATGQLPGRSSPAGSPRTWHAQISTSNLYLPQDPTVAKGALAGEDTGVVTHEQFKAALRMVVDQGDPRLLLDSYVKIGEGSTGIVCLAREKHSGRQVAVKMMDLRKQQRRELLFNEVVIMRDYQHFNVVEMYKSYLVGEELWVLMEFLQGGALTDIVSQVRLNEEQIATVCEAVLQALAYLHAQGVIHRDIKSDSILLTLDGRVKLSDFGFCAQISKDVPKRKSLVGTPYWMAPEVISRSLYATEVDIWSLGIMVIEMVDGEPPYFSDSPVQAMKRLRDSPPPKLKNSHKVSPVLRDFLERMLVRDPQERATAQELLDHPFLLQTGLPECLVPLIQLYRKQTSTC

Sequence of Serine/threonine-protein kinase PAK 2 (Homo sapiens) (Q13177 whole entry): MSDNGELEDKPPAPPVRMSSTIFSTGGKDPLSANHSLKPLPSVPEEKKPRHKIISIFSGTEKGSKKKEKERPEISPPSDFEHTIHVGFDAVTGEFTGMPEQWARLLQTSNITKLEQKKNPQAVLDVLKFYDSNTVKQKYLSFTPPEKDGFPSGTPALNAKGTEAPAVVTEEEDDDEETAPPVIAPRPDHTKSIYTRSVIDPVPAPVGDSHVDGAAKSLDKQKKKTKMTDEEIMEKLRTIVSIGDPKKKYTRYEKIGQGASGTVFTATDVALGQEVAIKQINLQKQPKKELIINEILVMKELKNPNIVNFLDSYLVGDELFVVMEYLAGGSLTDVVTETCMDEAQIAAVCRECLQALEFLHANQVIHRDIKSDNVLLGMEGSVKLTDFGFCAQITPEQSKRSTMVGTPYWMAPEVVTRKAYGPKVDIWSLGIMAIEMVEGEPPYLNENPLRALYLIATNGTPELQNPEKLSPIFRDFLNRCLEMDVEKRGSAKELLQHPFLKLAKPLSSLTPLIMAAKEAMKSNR
Sequence of Serine/threonine-protein kinase PAK 5 (Homo sapiens) (Q9P286 whole entry, looked up): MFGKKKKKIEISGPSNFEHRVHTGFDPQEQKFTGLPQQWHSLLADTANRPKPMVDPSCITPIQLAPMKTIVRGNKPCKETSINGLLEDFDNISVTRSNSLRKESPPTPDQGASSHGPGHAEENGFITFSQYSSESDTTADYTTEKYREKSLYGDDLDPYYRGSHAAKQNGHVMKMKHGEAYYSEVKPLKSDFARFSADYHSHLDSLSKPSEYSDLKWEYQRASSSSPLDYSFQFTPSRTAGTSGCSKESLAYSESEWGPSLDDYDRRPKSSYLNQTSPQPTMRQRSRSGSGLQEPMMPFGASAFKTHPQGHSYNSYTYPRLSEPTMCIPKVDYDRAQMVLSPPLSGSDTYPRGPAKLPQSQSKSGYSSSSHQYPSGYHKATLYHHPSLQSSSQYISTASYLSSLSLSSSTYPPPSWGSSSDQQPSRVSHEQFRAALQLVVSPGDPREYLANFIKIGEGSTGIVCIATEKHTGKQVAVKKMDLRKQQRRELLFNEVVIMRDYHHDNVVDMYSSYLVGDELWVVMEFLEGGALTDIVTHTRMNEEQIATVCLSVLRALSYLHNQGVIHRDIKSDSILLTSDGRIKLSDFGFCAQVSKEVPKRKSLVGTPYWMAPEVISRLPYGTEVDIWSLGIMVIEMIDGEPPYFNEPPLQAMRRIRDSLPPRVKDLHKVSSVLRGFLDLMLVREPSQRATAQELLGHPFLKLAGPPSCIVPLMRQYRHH
Sequence of Serine/threonine-protein kinase PAK 1 (Homo sapiens) (Q13153 whole entry): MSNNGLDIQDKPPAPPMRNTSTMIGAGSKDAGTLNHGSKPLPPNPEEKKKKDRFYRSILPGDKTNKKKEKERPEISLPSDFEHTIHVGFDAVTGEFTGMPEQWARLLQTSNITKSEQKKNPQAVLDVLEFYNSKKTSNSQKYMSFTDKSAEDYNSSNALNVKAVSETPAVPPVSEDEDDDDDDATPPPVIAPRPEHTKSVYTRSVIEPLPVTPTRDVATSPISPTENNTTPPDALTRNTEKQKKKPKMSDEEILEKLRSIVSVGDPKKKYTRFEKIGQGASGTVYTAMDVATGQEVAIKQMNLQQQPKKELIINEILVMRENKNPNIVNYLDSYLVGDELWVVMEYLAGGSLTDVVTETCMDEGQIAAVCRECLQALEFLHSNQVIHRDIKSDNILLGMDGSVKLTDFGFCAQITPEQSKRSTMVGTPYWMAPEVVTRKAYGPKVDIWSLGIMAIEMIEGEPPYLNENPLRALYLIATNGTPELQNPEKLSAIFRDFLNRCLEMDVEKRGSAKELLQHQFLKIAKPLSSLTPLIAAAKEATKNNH
Sequence of Serine/threonine-protein kinase PAK 3 (Homo sapiens) (O75914 whole entry, looked up): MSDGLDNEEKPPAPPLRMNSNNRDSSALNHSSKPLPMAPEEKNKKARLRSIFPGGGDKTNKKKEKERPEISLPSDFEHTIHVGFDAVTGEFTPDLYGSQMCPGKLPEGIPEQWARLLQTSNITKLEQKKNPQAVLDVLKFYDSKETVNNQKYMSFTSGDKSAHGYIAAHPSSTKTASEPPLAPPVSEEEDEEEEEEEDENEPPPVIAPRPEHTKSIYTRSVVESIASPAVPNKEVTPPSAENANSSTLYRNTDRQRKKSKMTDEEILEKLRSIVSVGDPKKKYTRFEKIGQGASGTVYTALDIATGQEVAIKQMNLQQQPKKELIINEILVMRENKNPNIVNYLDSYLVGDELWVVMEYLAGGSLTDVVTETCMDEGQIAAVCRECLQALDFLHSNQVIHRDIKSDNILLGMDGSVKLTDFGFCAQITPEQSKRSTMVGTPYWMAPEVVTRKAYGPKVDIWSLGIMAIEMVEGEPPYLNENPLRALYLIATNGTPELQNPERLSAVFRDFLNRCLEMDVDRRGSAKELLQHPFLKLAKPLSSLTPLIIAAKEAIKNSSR
Sequence of Serine/threonine-protein kinase 26 (Homo sapiens) (Q9P289 2-416 limits assumed): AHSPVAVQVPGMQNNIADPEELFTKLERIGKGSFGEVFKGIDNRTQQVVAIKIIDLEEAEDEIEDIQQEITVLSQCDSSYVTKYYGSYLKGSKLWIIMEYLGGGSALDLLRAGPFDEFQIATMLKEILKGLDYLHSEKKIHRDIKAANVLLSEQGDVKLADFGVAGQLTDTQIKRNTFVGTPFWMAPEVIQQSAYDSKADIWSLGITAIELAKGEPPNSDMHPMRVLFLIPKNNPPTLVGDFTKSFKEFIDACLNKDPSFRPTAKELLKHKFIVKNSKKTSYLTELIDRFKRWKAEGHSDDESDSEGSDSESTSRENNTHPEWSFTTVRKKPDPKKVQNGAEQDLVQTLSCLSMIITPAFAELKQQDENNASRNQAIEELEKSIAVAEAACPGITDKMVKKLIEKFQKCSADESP

| SMILES | inhibition [1] [%] | inhibition [2] [%] | inhibition [3] [%] | inhibition [4] [%] | inhibition [5] [%] | inhibition [6] [%] | inhibition [7] [%] | inhibition [8] [%] | inhibition [9] [%] | inhibition [10] [%] |
| --- | --- | --- | --- | --- | --- | --- | --- | --- | --- | --- |
| COc1cc(Nc2nccc(-c3cnn4ncccc34)n2)cc(OC)c1 | 4.52 | -0.14 | 2.57 | -0.1 | 2.59 | 0.77 | 3.43 | -6.63 | 9.42 | -2.46 |
| Nc1ccc(C#Cc2cncnc2Nc2ccc(OCc3cccc(F)c3)c(Cl)c2)cc1 | -2.17 | 0.57 | 1.46 | 0.83 | 0.22 | 3.57 | 2.79 | 0.61 | 2.79 | -4.23 |
| O=C1Nc2ccccc2/C1=C/Nc1ccc2[nH]c(=O)[nH]c2c1 | 2.72 | 10.5 | 7.51 | 0.87 | 1.53 | 7.05 | 5.03 | 5.25 | 3.2 | -6.58 |
| COc1ccc2ncnc(Nc3ccc(OCc4ccccc4)cc3)c2c1 | -1.42 | 0.31 | 3.44 | -0.61 | 0.47 | 2.33 | 2.78 | -6.57 | -2.45 | -7.36 |
| C[C@@H](Oc1cc(-n2cnc3ccc(OCC4CCN(C)CC4)cc32)sc1C(N)=O)c1ccccc1C(F)(F)F |  | -2.64 | 0.44 | -1.54 | -2.14 | -1.81 | 0.3 | -2.43 | -1.92 | 1.47 |
| ON=C1CCc2cc(-c3nc(C4CCNCC4)[nH]c3-c3ccncc3)ccc21 | -1.63 | 2.01 | 2.16 | -0.65 | -0.29 | -0.94 | -0.23 |  |  | 0.23 |
| CC(C)c1ccc2c(c1)NC(=O)/C2=N/Nc1ccc(S(N)(=O)=O)cc1 | 0.01 | -1.3 | 3.93 | -1.91 | -1.73 | -1.11 | 0.37 | -6.19 | -0.94 | -8.22 |
| COc1ccc(-c2nn3ncccc3c2-c2ccnc(Nc3cccc(C(F)(F)F)c3)n2)cc1 | -0.52 | 6.36 | 5.19 | 0.91 | -0.8 | 3.37 | 3.1 | 1.8 | 1.57 | -2.15 |
| Nc1nccc(-c2c(-c3ccc(F)cc3)nn3cc(C(F)(F)F)ccc23)n1 | 0.4 | 0.65 | 2.14 | -2.44 | -1.84 | -0.02 | -0.21 |  | -2.91 | 3.48 |
| Cc1cc(Cl)cc2c1NC(=O)C2=NNc1ccc(S(N)(=O)=O)cc1 | -0.49 | 0.68 | 1.71 | 1.05 | 0.72 | 3.63 | 4.8 | -4.18 | -1.19 | 2.65 |
| COc1cc2ncnc(Nc3ccc(C)c(O)c3)c2cc1OC | -1.08 | 6.98 | 7.41 | 1.81 | 2.35 | 5.88 | 5.36 | 0.51 | 7.08 | -1.14 |
| Cc1ccc2c(c1)/C(=N/Nc1ccc(S(N)(=O)=O)cc1)C(=O)N2 | 17.1 | -1.7 | 5.13 | 0.16 | -0.31 | 0.21 | -1.09 | -8.51 |  | -4.78 |
| COc1cccc(-n2ncc3c(N/N=C/c4ccc(S(C)(=O)=O)cc4)ncnc32)c1 | 2.58 | 2.37 | 3.02 | -0.07 | -0.47 | 0.46 | 1.53 | 2.27 | 10.1 | -8.81 |
| NS(=O)(=O)c1ccc(Nc2cc(-c3cccc(O)c3)n[nH]2)cc1 | -4.6 | 9.49 | 7.81 | 3.22 | 2.59 | 6.66 | 6.8 | 3.04 | -6.9 | -0.89 |
| C[C@@H](Oc1cc(-n2cnc3ccc(OC[C@@H](O)CO)cc32)sc1C(N)=O)c1ccccc1Cl | 1.05 | -2.19 | 1.45 | -2.74 | -0.42 | -2.28 | -0.49 | -7.17 | -4.24 | -7.41 |
| N#Cc1c(NC(=O)c2ccccc2F)sc2c1CCCC2 | 1.28 | -3.89 | 1.46 | -2.11 | -1.55 | -2.48 | -1.16 | -5.99 | -0.86 | 2.44 |
| NS(=O)(=O)c1ccc(NC=C2C(=O)Nc3ccc4ncsc4c32)cc1 | 78.9 | 7.91 | 8.35 | 2.5 | 4.68 | 5.33 | 6.6 |  | 5.11 | 0.36 |

| SMILES | inhibition [1] [%] | inhibition [2] [%] | inhibition [3] [%] | inhibition [4] [%] | inhibition [5] [%] | inhibition [6] [%] | inhibition [7] [%] | inhibition [8] [%] | inhibition [9] [%] | inhibition [10] [%] |
| --- | --- | --- | --- | --- | --- | --- | --- | --- | --- | --- |
| [O-][S+]1CCN(Cc2ccc(-c3ccc4ncnc(Nc5ccc(OCc6ccccc6)c(Cl)c5)c4c3)o2)CC1 | 1.64 | 2.5 | 4.24 | 0.11 | 0.24 | 0.99 | 2.19 | 2.51 | 1.72 | -9.51 |
| Nc1nccc(-c2c(-c3ccc(F)cc3)ncn2CCCN2CCOCC2)n1 | 11.2 | 9.14 | 6.55 | 1.64 | 1.75 | 5.89 | 4.41 |  | 3.01 | -1.31 |
| Cc1cc(O)cc(C)c1/C=C/c1cncc(C(=O)N(C)C)c1 | 1.13 | 2.77 | 6.81 | 1.73 | 0.38 | -0.76 | 2.83 | 3.14 | 6.26 | 7.18 |
| COC(=O)c1cncc(/C=C/c2c(C)cc(O)cc2C)c1 | -1.43 | 4.61 | 0.91 | 2.48 | 0.99 | 4.48 | 4.33 | 9.23 | 2.77 | 1.5 |
| c1ccc(Cc2nc3ccc(Nc4ncnc5ccccc45)cc3[nH]2)cc1 | -0.26 | 4.28 | 3.15 | 2.47 | 2.26 | 3.68 | 4.32 | 5.6 | 7.77 | -3.41 |
| CN(C)C(=O)O[C@@H]1CN[C@@H](C#Cc2cc3ncnc(Nc4ccc(OCc5cccc(F)c5)c(Cl)c4)c3s2)C1 | 0.17 | 1.48 | 2.04 | 0.43 | -0.42 | 0.58 | -0.38 | -5.8 |  | 2.87 |
| FC(F)(F)c1ccc(-c2nn3ncccc3c2-c2ccnc(Nc3ccc4c(c3)OCCO4)n2)cc1 | 7.92 | 4.61 | 0.84 | 1.32 | 1.42 | 3.69 | 4.75 | 6.24 | 11.3 | 9.3 |
| COc1cc(/C=N/Nc2ncnc3c2cnn3C(C)C)ccc1O | 3.49 | 3.62 | 2.53 | -0.56 | -0.45 | -3.86 | 1.26 |  | 4.69 | -0.32 |
| Cc1nc(-c2ccccc2)n2nc(NCCCN3CCOCC3)ncc12 | 0.4 | 2.24 | 6.68 | 0.56 | 0.27 | 1.98 | 4.33 | 1.91 | 1.28 | -9.04 |
| CS(=O)(=O)Nc1cccc(-c2ccc3c(NC(=O)C4CC4)n[nH]c3c2)c1 | 1.22 | 2.69 | 3.3 | 0.99 | 0.37 | 0.48 | 1.23 |  |  | -7.16 |
| CN(C)CCCn1c(-c2nonc2N)nc2cnccc21 | -1.75 | 6.36 | 9.52 | 1.48 | 2.17 | 4.61 | 5.23 |  | -5.06 | 7.58 |
| CCn1c(-c2nonc2N)nc2ccc(F)cc21 | 3.36 | 12 | 11.2 | 3.1 | 3.8 | 7.78 | 6.52 | -1.6 |  | 2.06 |
| Cc1ccc(O)cc1Nc1ccnc2ccc(S(C)(=O)=O)cc12 | -0.56 | 9.27 | 13.3 | 2.82 | 2.56 | 5.79 | 6.05 | 1.8 | 8.34 | -3.21 |
| O=C1Nc2ccc(-c3cccnc3)cc2C1=Cc1cc(Br)c(O)c(Br)c1 | 36 | 6.15 | 6.31 | 2.5 | 2.17 | 4.09 | 4.77 | 0.53 | -0.35 | -0.06 |
| CCOc1nccc2c1nc(-c1nonc1N)n2CC | -0.82 | 5.11 | 2.07 | 0.86 | 1.74 | 3.24 | 4.4 | 7.54 | 6.11 | 5.85 |
| CN(C)c1cc2c(Nc3ccc4c(cnn4Cc4ccccc4)c3)ncnc2cn1 | -0.54 | 6.36 | 6.67 | 0.73 | 0.51 | 3.07 | 3.39 | -1.52 | -2.02 | 4.32 |
